# Experimental data: PubChem BioAssay AID1347142 (National Center for Advancing Translational Sciences (NCATS), 2019)
# Records with an inconclusive call do not appear. Values without a mark were called inactive. The source made the active and inactive calls. Calls come from the whole dose curve; as a rule, active = well fitted inhibition curve with a large enough effect; inconclusive = small, poorly fitted or top-dose-only effect; inactive = no such curve, though single readings can be large or run the other way.
# Target: N-terminal Xaa-Pro-Lys N-methyltransferase 1 (Homo sapiens) (UniProt Q9BV86)
# Sequence (Q9BV86 whole entry, looked up): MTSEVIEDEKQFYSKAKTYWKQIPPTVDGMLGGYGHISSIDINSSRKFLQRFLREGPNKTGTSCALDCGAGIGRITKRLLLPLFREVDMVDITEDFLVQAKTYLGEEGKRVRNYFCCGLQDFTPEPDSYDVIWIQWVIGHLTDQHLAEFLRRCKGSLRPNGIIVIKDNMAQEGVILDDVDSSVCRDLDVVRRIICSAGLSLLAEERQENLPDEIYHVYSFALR
# Assay: qHTS Assay for Inhibitors of N-terminal methyltransferase 1 (NTMT1): ThioGlo3 Assay Confirmatory Screen, Round 1.
# Conditions: NTMT1 SAHH-coupled ThioGlo3 fluorescence, 30 min; series mostly up to 56.8 µM; activity change, negative = inhibition: at the top concentration
# How it was run: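 Human NTMT1 at 125 nM was preincubated 1 min at room temperature with compounds at various concentrations or 1 uM RCC1-6 control. Substrate mix (100 uM SAM, 10 uM SAHH, 15 uM ThioGlo3) was added, and fluorescence (Ex 340/Em 450 nm) was read at start and after 30 min, normalized to background.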
# Note: nearly all actives have a fitted effect of over 80% in size.
# Potency is the fitted concentration of half-maximal effect.
# Throughout, for activity change, negative = inhibition: 0% is about no effect.
Compound,"activity change, negative = inhibition",Potency
CNc1ncnc2c1ncn2[C@@H]1O[C@H](CO)[C@@H](O)[C@@H]1O,7.42% [at 27.4 µM],
Nc1nc(Cl)nc2c1ncn2[C@H]1C[C@H](O)[C@@H](CO)O1,,inactive
COc1cc2c(NC3CCN(C(C)C)CC3)nc(N3CCCN(C4CCCCC4)CC3)nc2cc1OCCCN1CCCCC1,,24.1 µM (active)
Nc1ncnc2c1ncn2C1O[C@H](COP(=O)(O)O)[C@@H](O)[C@H]1O (stereo not given in full),-14.8%,
COc1cc2c(NC3CCN(C)CC3)nc(N3CCN(C)CC3)nc2cc1OCCOCCN(C)C,,21.5 µM (active)
O=c1[nH]cnc2c1ncn2[C@@H]1O[C@H](CO)[C@@H](O)[C@H]1O,,inactive
CC(C)=CCNc1ncnc2c1ncn2[C@@H]1O[C@H](CO)[C@@H](O)[C@H]1O,,13.6 µM (active)
COc1cc2c(NC3CCN(C(C)C)CC3)nc(N3CCC(F)(F)CC3)nc2cc1OCCCN1CCCC1,,24.1 µM (active)
COc1cc2nc(N3CCN(C(N)=O)CC3)nc(NC3CC3)c2cc1OC,,27.1 µM (active)
Nc1nc2c(ncn2[C@@H]2O[C@H](CO)[C@@H](O)[C@@H]2O)c(=O)[nH]1,3.06%,
COc1cc2nc(N3CCOCC3)nc(NC3CCN(Cc4ccccc4)CC3)c2cc1OC,,27.1 µM (active)
CC(C)(COP(=O)(O)OP(=O)(O)OC[C@H]1O[C@@H](n2cnc3c(N)ncnc32)[C@H](O)[C@@H]1OP(=O)(O)O)[C@H](O)C(=O)NCCC(=O)NCCS,49.5%,
COc1cc2c(NC3CCN(C4CCCCC4)CC3)nc(N3CCCN(C)CC3)nc2cc1OCCCN1CCCCC1,,24.1 µM (active)
CNc1ncnc2c1ncn2[C@@H]1O[C@H](CO)C(O)[C@H]1O (stereo not given in full),7.24%,
COc1cc2c(NC3CCN(C4CCCCC4)CC3)nc(N3CCCCC3)nc2cc1OCCOCCN(C)C,,24.1 µM (active)
NCCNC(=O)Cc1ccc(NC(=O)Cc2ccc(Nc3ncnc4c3ncn4[C@@H]3O[C@H](CO)[C@@H](O)[C@H]3O)cc2)cc1,-1.16%,
COc1cc2nc(N3CCCCC3)nc(NC3CCN(C)CC3)c2cc1OC,,27.1 µM (active)
COc1cc2c(NC3CCN(C)CC3)nc(N3CCCN(C)CC3)nc2cc1OCCCN(C)C,,27.1 µM (active)

Compound,"activity change, negative = inhibition",Potency
CSc1nc(N)c2ncn([C@@H]3O[C@H](COP(=O)(O)OP(=O)(O)OP(=O)(O)O)[C@@H](O)[C@H]3O)c2n1,3.39%,
CNC(=O)[C@H]1O[C@@H](n2cnc3c(NCc4ccc(N)cc4)ncnc32)[C@H](O)[C@@H]1O,1.41%,
COc1cc2nc(N3CCN(C)CC3)nc(NCCC3CC3)c2cc1OC,,24.1 µM (active)
COc1cc2nc(N3CCOCC3)nc(NC(C)C)c2cc1OC,,24.1 µM (active)
Cn1cnc2c(ncn2[C@@H]2O[C@H](CO)[C@@H](O)[C@H]2O)c1=N,-5.6%,
COc1cc2nc(NC3CCN(Cc4ccccc4)CC3)nc(N3CCCN(C)CC3)c2cc1OC,,24.1 µM (active)
COc1cc2c(NC3CCN(C(C)C)CC3)nc(N3CCCN(C(C)C)CC3)nc2cc1OCCCN1CCCCC1,,24.1 µM (active)
C[C@H](Cc1ccccc1)Nc1ncnc2c1ncn2[C@@H]1O[C@H](CO)[C@@H](O)[C@H]1O,10.9%,
CCCCC#Cc1nc(NC)c2ncn([C@@H]3O[C@H](CO)[C@@H](O)C3O)c2n1 (stereo not given in full),,8.57 µM (active)
COc1cc2nc(NC3CCN(C)CC3)nc(N3CCCN(C)CC3)c2cc1OC,,24.1 µM (active)
COc1cc2c(NC3CCN(C)CC3)nc(N3CCCCC3)nc2cc1OCCOCCN(C)C,,24.1 µM (active)
COc1cc2nc(N3CCCN(C)CC3)nc(NC3CCN(C)CC3)c2cc1OC,,21.5 µM (active)
Nc1ncnc2c1ncn2[C@@H]1O[C@H](COP(=O)(O)OP(=O)(O)O)[C@@H](O)[C@H]1O,-3.45%,
COc1cc2c(NC3CCN(C(C)C)CC3)nc(N3CCCCCC3)nc2cc1OCCCN1CCCCC1,,24.1 µM (active)
COc1cc2nc(N3CCN(C)CC3)nc(NC3CC3)c2cc1OC,,27.1 µM (active)
OC[C@H]1O[C@@H](n2cnc3c(NC4CCCC4)ncnc32)[C@H](O)C1O (stereo not given in full),-31.9%,
COc1cc2nc(N(C)C)nc(NC3CC3)c2cc1OC,-25.2%,
